Data on 23 compounds can be found in PubChem BioAssay (Tox21).

Experiment [1] can be described thus: qHTS assay to test for compound auto fluorescence at 535 nm (green) in HEK293 cells (AID 720680).
Experiment [2] in a line: qHTS assay to test for compound auto fluorescence at 460 nm (blue) in HEK293 cell free culture (AID 720681). An outline of the steps:
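Compounds were added to cell-free DMEM with 10% FBS and fluorescence read directly. The blue channel used 405 nm excitation and 460 nm emission, with triamterene as the reference fluorophore.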
On the technique in general: qHTS replaces the single test concentration by a dilution series.

Experiment [3] in a line: qHTS assay to test for compound auto fluorescence at 535 nm (green) in HEK293 cell free culture (AID 720682). An outline of the steps: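 Green-label autofluorescence (485 nm excitation, 535 nm emission) measured on compound added to cell-free culture medium (DMEM, 10% FBS). Output is expressed relative to fluorescein.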
Experiment [4] can be described thus: qHTS assay to test for compound auto fluorescence at 590 nm (red) in HEK293 cell free culture (AID 720683). An outline of the steps: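 Cell-free wells of DMEM with 10% FBS received compound, and intrinsic fluorescence was read at excitation/emission 540/590 nm. Values expressed as equivalence to Rose Bengal sodium.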
The nature of experiment [5]: qHTS assay to test for compound auto fluorescence at 590 nm (red) in HepG2 cell free culture (AID 720684). In outline:
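Compound was pinned into wells holding MEM with 10% FBS and no cells, and red fluorescence was read at Ex/Em 540/590 nm. Signal is expressed as auto fluorescence equivalency relative to Rose Bengal sodium.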

Experiment [6] is described as follows: qHTS assay to test for compound auto fluorescence at 460 nm (blue) in HepG2 cell free culture (AID 720685). In outline: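 Compound (23 nL) or DMSO pinned into cell-free MEM with 10% FBS; blue fluorescence read at 405/460 nm excitation/emission, expressed as auto-fluorescence equivalency to triamterene.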
A short description of experiment [7]: qHTS assay to test for compound auto fluorescence at 535 nm (green) in HepG2 cell free culture (AID 720686).
Experiment [8] in a line: qHTS assay to test for compound auto fluorescence at 460 nm (blue) in HepG2 cells (AID 720687). An outline of the steps: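 HepG2 cells in MEM with 10% FBS, attached overnight at 37 C, were exposed to compound or DMSO for 1 hr at 37 C, 5% CO2. Blue fluorescence was read at 405/460 nm, with triamterene as reference fluorophore.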
Experiment [9] addresses Glucocorticoid receptor (Homo sapiens) (UniProt P04150). In words: qHTS assay to identify small molecule agonists of the glucocorticoid receptor (GR) signaling pathway (AID 720691; active = well fitted activation curve with a large enough effect in the signal ratio in the repeat runs, not every such curve was filed as active; the % refers to the signal ratio; note: potency is the fitted concentration of half-maximal effect). In outline:
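qHTS in GR-bla HeLa cells: 4 h settling at 37 C/5% CO2, 18 h compound incubation at 37 C, 2 h LiveBLAzer B/G FRET substrate at room temperature, fluorescence intensity measured.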

Experiment [10] shares this target. In words: qHTS assay to identify small molecule antagonists of the glucocorticoid receptor (GR) signaling pathway (AID 720692; active = well fitted inhibition curve with a large enough effect in the signal ratio in the repeat runs, not every such curve was filed as active; the % refers to the signal ratio). In outline:
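Inhibition of glucocorticoid signalling is measured in HeLa cells with a GRE-controlled beta-lactamase reporter; cells are co-treated with compound and 5 nM dexamethasone (final) for 18 h before FRET substrate readout.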

Values without a mark were called inactive. Inconclusive results are not listed. Activity calls are given as the source filed them. Unless noted, calls come from the whole dose curve; as a rule, active = well fitted curve in the direction sought with a large enough effect in the repeat runs; inconclusive = weak or mixed curves; inactive = flat fitted curve, though single readings scatter.
% is set by controls: 0 for no effect and ±100 for the full control effect.

Chain of Glucocorticoid receptor (Homo sapiens) (P04150 whole entry, looked up): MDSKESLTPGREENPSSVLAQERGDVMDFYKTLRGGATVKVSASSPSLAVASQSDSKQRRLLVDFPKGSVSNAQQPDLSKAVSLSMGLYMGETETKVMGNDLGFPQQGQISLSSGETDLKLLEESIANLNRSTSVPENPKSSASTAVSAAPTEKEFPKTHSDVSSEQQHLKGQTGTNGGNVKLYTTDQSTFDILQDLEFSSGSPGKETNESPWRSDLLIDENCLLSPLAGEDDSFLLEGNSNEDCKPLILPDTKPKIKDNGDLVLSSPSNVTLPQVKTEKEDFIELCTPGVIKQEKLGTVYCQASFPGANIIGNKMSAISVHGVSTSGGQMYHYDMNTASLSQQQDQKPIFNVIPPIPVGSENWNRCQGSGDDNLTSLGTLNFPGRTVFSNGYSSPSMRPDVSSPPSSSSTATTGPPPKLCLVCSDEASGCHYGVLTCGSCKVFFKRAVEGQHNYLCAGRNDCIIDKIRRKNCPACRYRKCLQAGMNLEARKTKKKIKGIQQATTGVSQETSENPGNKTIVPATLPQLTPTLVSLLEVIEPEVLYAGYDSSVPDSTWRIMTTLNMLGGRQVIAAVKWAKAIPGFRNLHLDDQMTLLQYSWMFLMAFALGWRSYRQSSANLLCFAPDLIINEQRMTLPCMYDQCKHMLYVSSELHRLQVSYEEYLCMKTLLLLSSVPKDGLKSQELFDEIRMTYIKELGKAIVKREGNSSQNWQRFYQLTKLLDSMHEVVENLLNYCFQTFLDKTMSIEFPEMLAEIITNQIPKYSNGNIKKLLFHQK

For the compound `O=C(Cn1ccnc1[N+](=O)[O-])NCc1ccccc1`, the compound was called inactive in experiment [1], in experiment [2], in experiment [3], in [4], in experiment [5] and in experiment [6]. Also, the call in [7], in experiment [8] and in experiment [10] was inactive. For the same compound, the Potency entry in experiment [9] is “inactive”.

`CC(=O)CC(=O)OC(C)(C)C`: the outcome in [1], in experiment [2], in [3], in experiment [4], in experiment [5] and in [6] was inactive. The compound was called inactive in [7] and in experiment [8]. The Potency result in [9] was “inactive”.

In the case of `O=C1CCCCO1`, the outcome in experiment [1], in experiment [2], in experiment [3], in experiment [4], in [5] and in [6] was inactive. The call in [7], in experiment [8] and in experiment [10] was inactive. In addition, the Potency result in [9] was “inactive”.

As for `Nc1nc(-c2ccccc2)c(Br)c(=O)[nH]1`, the result in [1], in experiment [2], in [3], in experiment [4], in [5] and in experiment [6] was inactive. Moreover, the outcome in [7] and in experiment [8] was inactive. The Potency entry in experiment [9] is “inactive”.

In the case of `C=C(C)c1cccc(C(C)(C)N=C=O)c1`, the call in [1], in experiment [2], in experiment [3], in experiment [4], in experiment [5] and in experiment [6] was inactive. Further, the outcome in experiment [7] and in experiment [8] was inactive. In addition, the Potency result in experiment [9] is “inactive”.

With `CCC(C)C(=O)OCCc1ccccc1` (stereo not drawn), the outcome in [1], in experiment [2], in experiment [3], in [4], in [5] and in experiment [6] was inactive. In addition, the compound was called inactive in [7], in [8] and in [10]. For the same compound, the Potency entry in experiment [9] is “inactive”.

`CN(C)C(C)(C)CO`: the result in experiment [1], in [2], in experiment [3], in experiment [4], in experiment [5] and in experiment [6] was inactive. For the same compound, the compound was called inactive in experiment [7], in [8] and in experiment [10]. In experiment [9], the Potency result was “inactive”.

As to `CC(=O)CC(=O)Nc1ccc(C)cc1C`, the compound was classed as inactive in experiment [1], in [2], in experiment [3], in experiment [4], in [5] and in [6]. The compound was classed as inactive in experiment [7], in experiment [8] and in experiment [10]. In addition, in [9], the Potency result was “inactive”.

As to `c1ccc2cnccc2c1`, the compound was called inactive in [1], in experiment [2], in experiment [3], in experiment [4], in experiment [5] and in experiment [6]. Further, the result in [7], in experiment [8] and in [10] was inactive. Further, the Potency result in experiment [9] was “inactive”.

In the case of `CCCCCCCCCOC(=O)c1ccccc1C(=O)OCCCCCCCCC`, the result in experiment [1], in experiment [2], in experiment [3], in experiment [4], in experiment [5] and in [6] was inactive. Besides, the outcome in experiment [7] and in experiment [8] was inactive. Besides, the Potency entry in experiment [9] was “inactive”.

As to `Cn1c(=O)c2[nH]c(Br)nc2n(C)c1=O`, the compound was called inactive in experiment [1], in experiment [2], in [3], in [4], in experiment [5] and in experiment [6]. The result in [7], in experiment [8] and in [10] was inactive. Moreover, the Potency result in experiment [9] is “inactive”.

In the case of `CC1(C)O[C@H]2CC(=O)OC[C@]23[C@H]2CC[C@@]4(C)[C@H](c5ccoc5)OC(=O)[C@H]5O[C@]54[C@]2(C)C(=O)C[C@@H]13`, the outcome in [1], in [2], in experiment [3], in [4], in [5] and in experiment [6] was inactive. Also, the result in experiment [7] and in experiment [8] was inactive. In addition, the Potency in [9] was 8.49 µM (active).

In the case of `C/C(CC(C)C)=N\O`, the outcome in experiment [1], in [2], in [3], in experiment [4], in experiment [5] and in experiment [6] was inactive. Besides, the result in [7], in experiment [8] and in experiment [10] was inactive. Moreover, in [9], the Potency result was “inactive”.

On to `CC(O)CC(C)O` (stereo not drawn), for which the result in [1], in experiment [2], in [3], in experiment [4], in experiment [5] and in [6] was inactive. Also, the compound was called inactive in experiment [7], in [8] and in [10]. In experiment [9], the Potency entry was “inactive”.

With `CC(Oc1cc(Cl)ccc1Cl)C(=O)O` (stereo not drawn), the compound was called inactive in experiment [1], in [2], in [3], in experiment [4], in [5] and in experiment [6]. Besides, the outcome in experiment [7] and in experiment [8] was inactive. Moreover, in [9], the Potency entry was “inactive”.

For `OCC1(CO)COCOC1`, the call in experiment [1], in experiment [2], in [3], in experiment [4], in [5] and in experiment [6] was inactive. Also, the compound was called inactive in [7] and in experiment [8]. Besides, the Potency entry in experiment [9] is “inactive”.

Take `COc1c2occc2c(OC)c2c(=O)cc(C)oc12`: the fluorescence, % of fluorescein in experiment [1] is -0.0108% [at 18.6 µM]. Also, the fluorescence, % of fluorescent control in [2] was -0.0224% [at 18.6 µM]; in experiment [4] it was -0.33% [at 18.6 µM]; in experiment [6], -0.0661% [at 18.6 µM]; in [8], 0.0073% [at 18.6 µM]. The activity change in experiment [3] is 0.0751% [at 18.6 µM]. Moreover, the fluorescence, % of Rose Bengal in [5] was -0.125% [at 18.6 µM]. In addition, the fluorescence, % of fluorescein control in experiment [7] is 0.0616% [at 18.6 µM]. The Potency entry in experiment [9] is “inactive”. For the same compound, the call in [10] was inactive.

As for `O=Cc1cc2ccccc2o1`, the call in [1], in experiment [2], in experiment [3], in [4], in experiment [5] and in [6] was inactive. The result in experiment [7], in experiment [8] and in experiment [10] was inactive. The Potency entry in experiment [9] was “inactive”.

With `CN(C)CCOC(=O)C(c1ccccc1)C1(O)CCCC1` (stereo not drawn), the outcome in [1], in experiment [2], in experiment [3], in [4], in experiment [5] and in experiment [6] was inactive. The compound was classed as inactive in experiment [7], in experiment [8] and in experiment [10]. The Potency entry in experiment [9] was “inactive”.

For the compound `CC(C)Nc1ccccc1`, the call in experiment [1], in [2], in experiment [3], in [4], in experiment [5] and in experiment [6] was inactive. The outcome in experiment [7], in experiment [8] and in [10] was inactive. In experiment [9], the Potency result is “inactive”.

Consider `COC(=O)/C=C\C(=O)O`, for which the result in experiment [1], in [2], in experiment [3], in experiment [4], in experiment [5] and in experiment [6] was inactive. Further, the outcome in [7], in [8] and in experiment [10] was inactive. Further, the Potency result in experiment [9] was “inactive”.

With `Cc1ccccc1C(N)=O`, the compound was called inactive in experiment [1], in [2], in experiment [3], in experiment [4], in experiment [5] and in experiment [6]. In addition, the compound was classed as inactive in experiment [7], in experiment [8] and in [10]. Also, the Potency result in experiment [9] was “inactive”.

With `O=C(O)c1cc2ccccc2nc1C(=O)O`, the compound was classed as inactive in [1], in [2], in experiment [3], in experiment [4], in experiment [5] and in [6]. In addition, the outcome in experiment [7], in experiment [8] and in experiment [10] was inactive. Moreover, the Potency result in [9] is “inactive”.
